Assay [1] concerns the target Sphingosine kinase 1 (Homo sapiens) (UniProt Q9NYA1). The note with it: at 1 µM.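 Also: mean SPHK1 inhibition value reported from the GSK PKIS kinase panel screen.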
For assay [2], the target named is T1, Sphingosine kinase 2 (Homo sapiens) (UniProt Q9NRA0).
T1 sequence (whole entry): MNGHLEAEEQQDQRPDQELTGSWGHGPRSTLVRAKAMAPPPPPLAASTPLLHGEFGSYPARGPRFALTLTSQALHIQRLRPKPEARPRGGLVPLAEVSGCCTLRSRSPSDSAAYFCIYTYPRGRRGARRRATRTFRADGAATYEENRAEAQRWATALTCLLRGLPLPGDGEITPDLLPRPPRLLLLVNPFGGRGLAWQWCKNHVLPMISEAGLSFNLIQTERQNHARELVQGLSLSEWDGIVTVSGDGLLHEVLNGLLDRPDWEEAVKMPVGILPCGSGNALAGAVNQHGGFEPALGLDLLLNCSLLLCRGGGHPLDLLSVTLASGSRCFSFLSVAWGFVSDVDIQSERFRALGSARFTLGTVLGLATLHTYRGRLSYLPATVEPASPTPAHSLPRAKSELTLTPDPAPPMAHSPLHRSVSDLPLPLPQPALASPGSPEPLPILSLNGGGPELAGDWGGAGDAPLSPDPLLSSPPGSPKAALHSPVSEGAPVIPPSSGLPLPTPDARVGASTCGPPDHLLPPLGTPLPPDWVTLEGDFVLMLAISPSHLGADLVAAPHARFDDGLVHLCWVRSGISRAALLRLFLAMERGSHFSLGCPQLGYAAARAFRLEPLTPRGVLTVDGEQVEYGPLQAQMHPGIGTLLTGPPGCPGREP
Conditions: at 0.1 µM.

Assay [3] addresses T1, Sphingosine kinase 2 (Homo sapiens). Conditions: at 1 µM.
In assay [4] the target is Casein kinase II subunit alpha (Homo sapiens) (UniProt P68400). The note with it: at 0.1 µM.
Sequence of Casein kinase II subunit alpha (Homo sapiens) (P68400 whole entry, looked up): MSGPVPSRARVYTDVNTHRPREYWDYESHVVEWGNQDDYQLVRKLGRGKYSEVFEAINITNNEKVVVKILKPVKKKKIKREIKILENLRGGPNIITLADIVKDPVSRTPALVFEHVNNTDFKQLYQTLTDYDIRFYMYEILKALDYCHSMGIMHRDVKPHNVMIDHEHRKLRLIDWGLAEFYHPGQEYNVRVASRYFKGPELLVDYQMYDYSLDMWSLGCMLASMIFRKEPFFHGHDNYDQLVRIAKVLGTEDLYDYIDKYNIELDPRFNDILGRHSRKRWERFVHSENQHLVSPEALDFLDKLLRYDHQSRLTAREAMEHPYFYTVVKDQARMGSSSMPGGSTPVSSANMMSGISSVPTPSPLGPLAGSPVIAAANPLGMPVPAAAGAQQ
For assay [5] the target is unchanged. Conditions: at 1 µM.
In assay [6] the target is T2, Inhibitor of nuclear factor kappa-B kinase subunit alpha (Homo sapiens) (UniProt O15111).
T2 sequence (whole entry): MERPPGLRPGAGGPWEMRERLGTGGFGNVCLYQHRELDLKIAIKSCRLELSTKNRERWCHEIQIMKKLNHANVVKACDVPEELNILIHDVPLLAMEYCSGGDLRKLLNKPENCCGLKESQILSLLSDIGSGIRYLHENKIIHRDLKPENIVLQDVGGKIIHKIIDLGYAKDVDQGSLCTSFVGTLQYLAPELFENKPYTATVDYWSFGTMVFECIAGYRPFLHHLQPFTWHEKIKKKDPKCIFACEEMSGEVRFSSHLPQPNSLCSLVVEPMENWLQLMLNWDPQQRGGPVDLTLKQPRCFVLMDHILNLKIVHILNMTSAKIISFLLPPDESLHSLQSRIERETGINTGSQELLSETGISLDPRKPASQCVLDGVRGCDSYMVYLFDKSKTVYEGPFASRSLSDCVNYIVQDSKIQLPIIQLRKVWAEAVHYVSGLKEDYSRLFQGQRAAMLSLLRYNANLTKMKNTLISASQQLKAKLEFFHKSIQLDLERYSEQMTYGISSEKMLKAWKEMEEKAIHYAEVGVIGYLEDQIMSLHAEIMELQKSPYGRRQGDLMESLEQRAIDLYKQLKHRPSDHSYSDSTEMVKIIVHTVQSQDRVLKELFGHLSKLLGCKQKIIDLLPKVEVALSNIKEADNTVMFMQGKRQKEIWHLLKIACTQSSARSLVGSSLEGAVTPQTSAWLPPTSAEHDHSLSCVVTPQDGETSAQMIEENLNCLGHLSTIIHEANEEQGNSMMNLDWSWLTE
The note with it: at 0.1 µM.

The target of assay [7] is T2, Inhibitor of nuclear factor kappa-B kinase subunit alpha (Homo sapiens). Conditions: at 1 µM.
In assay [8] the target is T3, Inhibitor of nuclear factor kappa-B kinase subunit beta (Homo sapiens) (UniProt O14920).
T3 sequence (whole entry): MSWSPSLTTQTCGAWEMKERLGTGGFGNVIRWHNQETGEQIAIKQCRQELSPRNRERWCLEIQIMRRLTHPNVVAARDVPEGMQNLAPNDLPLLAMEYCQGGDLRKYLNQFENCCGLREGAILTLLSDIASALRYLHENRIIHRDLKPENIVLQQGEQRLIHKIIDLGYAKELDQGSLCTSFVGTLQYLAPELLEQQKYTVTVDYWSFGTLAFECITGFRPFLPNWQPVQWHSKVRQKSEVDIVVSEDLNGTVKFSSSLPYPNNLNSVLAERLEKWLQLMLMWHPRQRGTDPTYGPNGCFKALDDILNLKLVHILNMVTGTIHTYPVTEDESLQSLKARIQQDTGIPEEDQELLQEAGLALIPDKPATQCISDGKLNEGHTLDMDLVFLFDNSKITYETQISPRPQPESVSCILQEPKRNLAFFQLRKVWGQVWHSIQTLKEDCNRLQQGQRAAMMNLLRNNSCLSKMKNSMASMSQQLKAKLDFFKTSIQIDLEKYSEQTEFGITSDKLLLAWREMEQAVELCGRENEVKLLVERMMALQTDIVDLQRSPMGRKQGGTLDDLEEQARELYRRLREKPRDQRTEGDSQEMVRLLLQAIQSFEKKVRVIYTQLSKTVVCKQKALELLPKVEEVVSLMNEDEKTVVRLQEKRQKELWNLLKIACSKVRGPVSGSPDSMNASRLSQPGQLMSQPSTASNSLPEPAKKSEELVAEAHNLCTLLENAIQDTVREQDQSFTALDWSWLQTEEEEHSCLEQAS
The note with it: at 0.1 µM.

Assay [9] has as its target T3, Inhibitor of nuclear factor kappa-B kinase subunit beta (Homo sapiens). Conditions: at 1 µM.
In assay [10] the target is T4, Inhibitor of nuclear factor kappa-B kinase subunit epsilon (Homo sapiens) (UniProt Q14164).
T4 sequence (whole entry): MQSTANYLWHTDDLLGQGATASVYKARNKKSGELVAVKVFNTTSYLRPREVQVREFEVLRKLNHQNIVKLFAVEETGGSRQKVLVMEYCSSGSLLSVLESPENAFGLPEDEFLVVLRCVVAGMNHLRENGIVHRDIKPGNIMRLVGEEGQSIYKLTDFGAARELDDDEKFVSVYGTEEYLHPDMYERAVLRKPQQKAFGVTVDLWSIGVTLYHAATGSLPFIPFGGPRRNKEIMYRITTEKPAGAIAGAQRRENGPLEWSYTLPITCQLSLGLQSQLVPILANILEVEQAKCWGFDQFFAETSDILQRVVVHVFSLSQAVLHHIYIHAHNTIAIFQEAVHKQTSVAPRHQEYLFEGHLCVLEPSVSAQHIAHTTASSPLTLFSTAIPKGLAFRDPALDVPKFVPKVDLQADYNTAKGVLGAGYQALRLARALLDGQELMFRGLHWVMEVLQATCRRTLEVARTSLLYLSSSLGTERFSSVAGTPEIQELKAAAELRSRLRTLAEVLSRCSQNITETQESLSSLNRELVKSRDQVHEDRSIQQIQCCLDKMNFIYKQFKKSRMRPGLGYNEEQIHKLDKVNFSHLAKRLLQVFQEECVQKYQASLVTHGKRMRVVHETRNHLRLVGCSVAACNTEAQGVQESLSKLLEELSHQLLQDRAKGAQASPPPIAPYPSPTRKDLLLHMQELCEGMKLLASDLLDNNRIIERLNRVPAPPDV
Conditions: at 0.1 µM.

Assay [11] addresses T4, Inhibitor of nuclear factor kappa-B kinase subunit epsilon (Homo sapiens). Conditions: at 1 µM.
Assay [12] deals with T5, Serine/threonine-protein kinase Nek1 (Homo sapiens) (UniProt Q96PY6).
T5 sequence (whole entry): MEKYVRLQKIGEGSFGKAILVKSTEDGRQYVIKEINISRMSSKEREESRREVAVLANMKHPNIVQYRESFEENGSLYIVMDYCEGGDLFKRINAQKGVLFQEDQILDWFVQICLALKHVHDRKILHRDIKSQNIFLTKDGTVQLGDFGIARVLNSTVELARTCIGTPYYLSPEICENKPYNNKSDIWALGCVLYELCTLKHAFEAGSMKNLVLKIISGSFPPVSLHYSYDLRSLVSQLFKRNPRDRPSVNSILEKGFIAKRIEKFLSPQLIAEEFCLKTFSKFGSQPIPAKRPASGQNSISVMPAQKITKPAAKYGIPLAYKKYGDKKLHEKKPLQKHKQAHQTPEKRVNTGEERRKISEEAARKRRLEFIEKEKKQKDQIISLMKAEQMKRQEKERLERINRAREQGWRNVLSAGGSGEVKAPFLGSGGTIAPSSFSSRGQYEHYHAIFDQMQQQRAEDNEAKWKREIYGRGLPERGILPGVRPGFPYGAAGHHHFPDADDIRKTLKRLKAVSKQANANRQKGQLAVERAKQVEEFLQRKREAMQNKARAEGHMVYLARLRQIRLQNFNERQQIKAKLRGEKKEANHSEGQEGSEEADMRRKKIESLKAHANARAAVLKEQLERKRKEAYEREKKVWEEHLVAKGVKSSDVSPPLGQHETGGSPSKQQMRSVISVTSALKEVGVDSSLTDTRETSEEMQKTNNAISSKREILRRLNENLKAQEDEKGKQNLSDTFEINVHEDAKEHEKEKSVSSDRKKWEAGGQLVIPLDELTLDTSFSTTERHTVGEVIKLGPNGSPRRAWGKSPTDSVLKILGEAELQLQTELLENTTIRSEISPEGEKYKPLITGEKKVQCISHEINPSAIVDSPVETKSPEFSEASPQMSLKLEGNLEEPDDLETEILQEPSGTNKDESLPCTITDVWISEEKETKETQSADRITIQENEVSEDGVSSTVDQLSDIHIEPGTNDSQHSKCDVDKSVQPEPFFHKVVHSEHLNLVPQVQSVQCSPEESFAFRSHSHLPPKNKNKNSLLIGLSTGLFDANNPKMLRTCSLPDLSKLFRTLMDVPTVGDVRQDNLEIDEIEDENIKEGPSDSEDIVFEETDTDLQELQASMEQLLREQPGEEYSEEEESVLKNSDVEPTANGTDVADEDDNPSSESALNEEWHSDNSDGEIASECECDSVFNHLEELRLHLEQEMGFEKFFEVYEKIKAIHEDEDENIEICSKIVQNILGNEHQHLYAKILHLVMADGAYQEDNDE
The note with it: at 0.1 µM.

Assay [13] has as its target T5, Serine/threonine-protein kinase Nek1 (Homo sapiens). Conditions: at 1 µM.
For assay [14], the target named is T6, Serine/threonine-protein kinase Nek2 (Homo sapiens) (UniProt P51955).
T6 sequence (whole entry): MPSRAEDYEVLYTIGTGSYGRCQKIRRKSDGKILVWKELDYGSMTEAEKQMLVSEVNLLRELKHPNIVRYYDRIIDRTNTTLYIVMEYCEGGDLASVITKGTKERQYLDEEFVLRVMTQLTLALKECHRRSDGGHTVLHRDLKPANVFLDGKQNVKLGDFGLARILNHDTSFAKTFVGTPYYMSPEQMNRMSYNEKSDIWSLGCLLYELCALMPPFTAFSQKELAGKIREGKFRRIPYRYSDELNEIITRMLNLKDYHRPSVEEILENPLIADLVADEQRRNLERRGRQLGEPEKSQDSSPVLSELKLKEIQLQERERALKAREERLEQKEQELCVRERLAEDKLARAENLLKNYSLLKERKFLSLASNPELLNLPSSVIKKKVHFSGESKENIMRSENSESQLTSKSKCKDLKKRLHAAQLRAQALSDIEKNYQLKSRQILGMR
Conditions: at 0.1 µM.

The target of assay [15] is T6, Serine/threonine-protein kinase Nek2 (Homo sapiens). Conditions: at 1 µM.
For assay [16], the target named is Serine/threonine-protein kinase Nek6 (Homo sapiens) (UniProt Q9HC98). The note with it: at 0.1 µM.
Sequence of Serine/threonine-protein kinase Nek6 (Homo sapiens) (Q9HC98 whole entry): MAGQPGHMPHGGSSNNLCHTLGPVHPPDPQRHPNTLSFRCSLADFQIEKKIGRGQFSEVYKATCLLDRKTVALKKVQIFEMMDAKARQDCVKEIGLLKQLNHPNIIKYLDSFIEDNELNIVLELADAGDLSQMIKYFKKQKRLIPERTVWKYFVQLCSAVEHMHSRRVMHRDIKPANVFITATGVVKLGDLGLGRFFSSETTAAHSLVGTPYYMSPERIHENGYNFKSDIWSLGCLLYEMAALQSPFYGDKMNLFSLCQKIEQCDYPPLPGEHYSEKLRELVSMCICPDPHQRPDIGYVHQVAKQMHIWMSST
Assay [17] shares this target. Conditions: at 1 µM.
The target of assay [18] is Serine/threonine-protein kinase Nek7 (Homo sapiens) (UniProt Q8TDX7). Conditions: at 0.1 µM.
Sequence of Serine/threonine-protein kinase Nek7 (Homo sapiens) (Q8TDX7 whole entry, looked up): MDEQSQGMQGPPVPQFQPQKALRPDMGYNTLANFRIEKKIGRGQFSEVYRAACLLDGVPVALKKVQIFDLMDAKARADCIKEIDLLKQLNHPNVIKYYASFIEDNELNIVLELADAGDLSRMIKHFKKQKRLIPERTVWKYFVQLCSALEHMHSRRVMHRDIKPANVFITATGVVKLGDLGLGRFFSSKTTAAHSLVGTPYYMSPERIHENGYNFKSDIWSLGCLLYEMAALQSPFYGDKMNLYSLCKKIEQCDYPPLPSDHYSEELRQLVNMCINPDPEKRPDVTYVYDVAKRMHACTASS
For assay [19] the target is unchanged. Conditions: at 1 µM.
In assay [20] the target is T7, Serine/threonine-protein kinase Nek9 (Homo sapiens) (UniProt Q8TD19).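 Also: reported value is the mean percent inhibition of NEK9.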
T7 sequence (whole entry): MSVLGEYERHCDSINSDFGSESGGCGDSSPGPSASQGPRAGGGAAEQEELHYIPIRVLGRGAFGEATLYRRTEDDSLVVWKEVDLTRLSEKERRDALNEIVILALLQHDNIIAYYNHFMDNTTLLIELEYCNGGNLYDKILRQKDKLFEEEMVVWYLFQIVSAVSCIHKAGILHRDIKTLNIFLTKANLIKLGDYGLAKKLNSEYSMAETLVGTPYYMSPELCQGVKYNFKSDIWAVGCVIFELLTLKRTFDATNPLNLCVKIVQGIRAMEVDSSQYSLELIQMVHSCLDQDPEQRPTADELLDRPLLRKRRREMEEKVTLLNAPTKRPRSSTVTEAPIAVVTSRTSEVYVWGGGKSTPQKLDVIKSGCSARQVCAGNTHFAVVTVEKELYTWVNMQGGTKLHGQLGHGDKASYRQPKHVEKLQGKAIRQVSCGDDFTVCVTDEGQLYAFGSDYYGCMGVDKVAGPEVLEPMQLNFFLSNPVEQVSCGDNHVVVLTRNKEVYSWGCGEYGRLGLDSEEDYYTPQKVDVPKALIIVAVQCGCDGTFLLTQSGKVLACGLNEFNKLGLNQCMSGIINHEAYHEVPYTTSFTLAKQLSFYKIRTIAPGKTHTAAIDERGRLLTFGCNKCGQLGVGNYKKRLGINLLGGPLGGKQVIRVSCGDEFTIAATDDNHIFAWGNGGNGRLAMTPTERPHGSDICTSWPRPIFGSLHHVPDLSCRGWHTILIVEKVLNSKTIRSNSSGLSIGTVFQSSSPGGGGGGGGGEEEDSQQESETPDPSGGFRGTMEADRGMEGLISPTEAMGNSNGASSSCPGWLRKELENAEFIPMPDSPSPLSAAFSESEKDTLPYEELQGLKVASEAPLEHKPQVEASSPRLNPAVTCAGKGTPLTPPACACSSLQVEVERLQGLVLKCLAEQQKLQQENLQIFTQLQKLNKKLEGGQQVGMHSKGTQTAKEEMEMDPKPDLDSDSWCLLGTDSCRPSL
The note with it: at 0.1 µM.

Sequence of Sphingosine kinase 1 (Homo sapiens) (Q9NYA1 whole entry): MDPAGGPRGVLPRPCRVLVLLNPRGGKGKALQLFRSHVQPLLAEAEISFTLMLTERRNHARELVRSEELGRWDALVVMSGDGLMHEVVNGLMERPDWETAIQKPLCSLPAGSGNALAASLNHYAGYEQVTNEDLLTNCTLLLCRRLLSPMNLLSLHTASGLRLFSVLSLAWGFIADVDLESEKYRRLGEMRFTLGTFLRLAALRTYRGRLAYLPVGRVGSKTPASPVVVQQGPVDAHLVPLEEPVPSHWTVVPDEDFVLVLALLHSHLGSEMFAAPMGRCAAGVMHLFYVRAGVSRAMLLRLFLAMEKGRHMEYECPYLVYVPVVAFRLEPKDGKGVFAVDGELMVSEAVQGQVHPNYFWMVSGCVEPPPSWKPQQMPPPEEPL

In general, inhibition refers to the relative decrease from the control value, in per cent. Turning to `Cc1nnc(-c2cccc(-c3ccc(C(=O)NCC4CC4)cc3)c2)o1`, the inhibition in assay [1] is -1.04%; in [2], 0.67%; in [3], -1.45%; in [4], 5.98%; in assay [5], 8.99%; in [6], -9.01%. For the same compound, the inhibition in assay [7] is -3.16%; in [8] it was 6.42%; in assay [9] it was 5.6%; in [10], 7.79%; in assay [11] it was 8.77%; in assay [12] it was 3.27%. Further, the inhibition stood at 4% in assay [13]; 6.76% in assay [14]; 5.41% in assay [15]; 2.74% in assay [16]; 6.86% in assay [17]; 4.29% in assay [18]. The inhibition in assay [19] worked out at 4.11%; in assay [20], 4.46%.

The values above are taken from ChEMBL document CHEMBL1961873, “Compounds: GSK PKIS; Assays: Nanosyn kinase panel” (2012).
